Screens: PubChem, National Center for Advancing Translational Sciences (NCATS)
Sampled rows, rich in hits. Any-hit rate of the full collection: about 2.4%.
D2 ag-1: agonists of human D2 dopamine receptor (beta-arrestin). P14416. DiscoveRx PathHunter D2 beta-arrestin, luminescence, 90 min; 100% = 57 uM dopamine signal. activation, % (test concentration not listed). actives 0.084% (n = 360,000). AID 624465; in the data active = activation above about 40%; inconclusive = between about 15% and that limit
Target sequence (P14416 whole entry, looked up): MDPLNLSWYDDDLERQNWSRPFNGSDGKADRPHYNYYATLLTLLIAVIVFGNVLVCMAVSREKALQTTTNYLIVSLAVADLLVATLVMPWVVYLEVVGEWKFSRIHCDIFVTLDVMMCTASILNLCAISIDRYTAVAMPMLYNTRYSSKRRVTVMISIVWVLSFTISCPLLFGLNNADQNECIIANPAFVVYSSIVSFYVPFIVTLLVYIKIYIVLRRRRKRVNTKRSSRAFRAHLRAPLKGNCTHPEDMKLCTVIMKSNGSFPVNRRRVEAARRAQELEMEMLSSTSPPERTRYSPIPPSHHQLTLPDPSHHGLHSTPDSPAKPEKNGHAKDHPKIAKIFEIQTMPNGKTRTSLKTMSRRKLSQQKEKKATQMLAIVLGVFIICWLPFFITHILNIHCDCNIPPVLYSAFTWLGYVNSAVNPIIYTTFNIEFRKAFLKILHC
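Agonist mode: compounds alone added to overnight-plated D2 PathHunter cells for 90 min at 37 C, with 57 uM final dopamine (EC100) defining full response. Beta-arrestin recruitment detected by chemiluminescent reagent, read after 1 h at ambient temperature.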
D2 PAM-1: positively modulates the human D2 dopamine receptor allosterically; HEK293 T-REx D2, calcium flux, EC20 dopamine potentiation; AID 485347; potentiation, % at 10 µM; actives 0.34% (n = 340,000); P14416;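 active = potentiation over 3 SD above the plate norm, cut at about 30% in these data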; note: 0% is about no effect
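Using a no-wash calcium dye in inducible, force-coupled HEK293 Trex cells expressing D2, we tracked fluorescence each second for 180 s after compound, then for 180 s after EC20 dopamine to detect augmented signalling.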
D2 PAM-2: potentiates the human D2 dopamine receptor allosterically | P14416 | DiscoveRx D2 beta-arrestin cells, luminescence, 90 min; 100% = 57 uM dopamine signal | potentiation, % (no concentration beside the values) | actives 0.23% (n = 360,000) | AID 624464; in the data active = potentiation above about 50%; inconclusive = mostly about 30% to 49%
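PathHunter D2 cells, attached overnight at 37 deg C, received compound in DMSO plus dopamine at EC20 (50 nM final) for 90 min at 37 deg C. Beta-arrestin recruitment was read as luminescence after 1 h with detection reagent at ambient temperature.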
D2 antagonist: antagonizes the human D2 dopamine receptor; P14416; HEK293 TREx D2 cells, calcium flux, dopamine EC80; inhibition, % at 10 µM; actives 2% (n = 340,000); AID 485344; in the data active = inhibition above about 30%; inactive = below that, where a call was filed; note: 0% is about no effect
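Cells plated overnight at 30 C with tetracycline; no-wash calcium dye, 30–90 min RT; 10 s baseline; compound pinned; 180 s read; EC80 dopamine added; another 180 s read.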
D2 ag-2: agonists of human D2 dopamine receptor; HEK293 T-REx D2 cells, calcium flux agonist mode; activation, % at 2 µM; actives 0.53% (n = 340,000);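 active = activation over 3 SD above normal in the single-dose calcium agonist read, cut at about 30% in these data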; note: 0% is about no effect
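Tetracycline-induced HEK293 T-REx cells with force-coupled D2 receptor, plated overnight at 30 C, loaded with no-wash calcium dye. After a 10 s baseline, compound was pin-added and calcium flux read kinetically for 180 s; calcium rises flagged agonists.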
Active calls of the source: *; u = inconclusive; x = no result given.

SMILES	D2 ag-1	D2 PAM-1	D2 PAM-2	D2 antagonist	D2 ag-2
CCOc1cc(/C=N/NC(N)=O)cc(Br)c1OCC(=O)Nc1ccccc1C	-2	9	53*	-24	0
COc1ccc(CNC(=O)c2cc(-c3ccccc3OC)on2)cc1	-3	-27	-20	91*	-1
CC(=O)N1CCC(N(Cc2ccco2)C(=O)Nc2ccc(Br)cc2F)CC1	x	-7	x	x	1
O=C(CCn1c(=O)c2cccn2c2cccnc21)NCc1cccc(Br)c1	x	x	x	x	-1
O=C1CC(=O)Nc2cc(S(=O)(=O)Nc3ccc(Cl)c(C(F)(F)F)c3)ccc2N1	5	3	6	10	0
Clc1cccc(-c2cc3nc4c(c(N5CCN(c6cnccn6)CC5)n3n2)CCCC4)c1	-1	1	-13	41*	1
CN(Cc1ccccc1)C(=O)c1ccccc1NC(=O)c1ccco1	1	-9	8	31*	0
Cc1ncc(C(=O)O)c(C(=O)O)c1N	8	35*	-18	-31	0
Cc1ccc(S(=O)(=O)N(C)C)cc1NC(=S)NCc1ccco1	-4	x	-43	40*	0
COC(=O)c1ccc(C(=O)OC)c(NC(=O)CSCc2ccccc2Br)c1	-1	-1	0	45*	0
CCOc1ccc(-c2nonc2NC(=O)c2ccc(C)cc2)cc1OCC	x	-1	x	x	-1
CC(=O)Nc1cc[n+](C(C)C(=O)c2ccccc2)cc1 (configuration not stated)	-7	-10	-5	5	2
CC(=O)Nc1ccc(-c2csc(NC(=O)CC(NC(C)=O)c3ccccc3)n2)cc1 (configuration not stated)	0	36*	2	4	0
Cc1cccc2sc(NNC(=O)C3COc4ccccc4O3)nc12 (configuration not stated)	7	-2	5	10	-1
Clc1ccc(/C=N/Nc2nnc(-c3ncc[nH]3)c3ccccc23)cc1	-4	-18	-17	70*	0
COc1ccc(Cl)cc1NC(=O)CN(C)C(=O)c1cc2c(s1)CCCC2	0	-14	2	46*	1
CC(=O)c1c(N2CCN(Cc3ccccc3)CC2)[nH]c(-c2ccccc2)nc1=S	-2	-21	-55	73*	1
COc1cc2c(cc1OC)CN(Cc1ccc(C)cc1)CC2	0	-27	-17	56*	0
CC(=O)N1CCc2cc(CNC(=O)Nc3cc(Cl)ccc3C)ccc21	x	5	x	x	-1
CCCCCc1c(C)nc(N2CCc3ccccc3C2)[nH]c1=O	-4	-14	-16	32*	-2
CC(C)CCn1c(=O)c2sccc2n2c(CCCC(=O)NCCc3ccccc3)nnc12	x	4	x	x	0
COC(=O)c1ccc(NC(=O)CN(Cc2ccccc2)S(=O)(=O)c2ccc(Cl)cc2)cc1	x	-28	x	x	6
CCCn1c(CCc2ccccc2)nnc1SCC(=O)N1CCCC1	-2	0	-12	-3	1
COc1ccc(-c2cn3nc(SCC(=O)Nc4cccc(C)c4C)ccc3n2)cc1	x	8	x	x	x
O=C(c1ccc(Cn2c(=S)[nH]c3ccccc3c2=O)cc1)N1CCN(c2ccccn2)CC1	3	-6	0	33*	0
SMILES	D2 ag-1	D2 PAM-1	D2 PAM-2	D2 antagonist	D2 ag-2
Cc1cc(C)cc(NC(=O)CN2CCN(c3ncccn3)CC2)c1	7	5	-4	-2	-1
O=C(NCc1nc2ccccc2[nH]1)C1=C[C@H](C2CC2)C[C@H](OCc2ccc(CO)cc2)O1	-2	2	-14	40*	1
COc1ccc(C2/C=C\CN(C(=O)c3ccc(C)cc3)[C@H](Cc3ccccc3)C(=O)N2Cc2ccc(F)cc2)cc1 (some centres not stated)	-4	-3	-4	41*	1
Cn1c(Cc2ccccc2)nnc1SCC(=O)N1CCOCC1	-2	3	-3	-23	1
c1ccc(-c2cc3n(c2)CCc2ccccc2-3)cc1	1	-4	5	33*	1
Cc1cc(NC(=O)CSc2nc(C3CCCCC3)nc3ccccc23)no1	-1	-1	-8	-24	0
C[C@@H]1CCCCCCCCC(=O)OCCN(C(=O)OC(C)(C)C)[C@H](C)CCCCCCCCC(=O)OCCN1C(=O)OC(C)(C)C	-2	x	-10	x	x
COc1ccccc1/C=C1\SC(=S)N(CCC(=O)Nc2cc(C)on2)C1=O	1	x	-4	-10	3
Cc1ccc(CNC(=O)c2nc(-c3ccc(Cl)cc3)n3c2CCCCC3)cc1	x	3	x	x	-1
C(=N\Nc1nc(-c2ccccc2)cs1)/c1ccncc1	4	-5	-5	-15	1
COC(=O)C1CCN(S(C)(=O)=O)CC1	-4	42*	-4	-15	1
COc1cc(/C=C2\SC(=S)N(CCCCC(=O)O)C2=O)ccc1OS(=O)(=O)c1ccc(C)cc1	5	-9	u	32*	2
Brc1ccccc1CN1CCN(Cc2c[nH]c3ccccc23)CC1	-5	x	-15	x	x
COc1cccc2c1Oc1ncccc1N(C(=O)Nc1cccc(Cl)c1)C2	x	5	x	x	3
Cn1cnc(S(=O)(=O)N2CCC(C(=O)N3CCN(c4ccc(Cl)cc4)CC3)CC2)c1	x	-2	x	x	-1
COCCN1Cc2cccc(C(=O)Nc3ccc(C)cc3)c2C1=O	2	4	0	41*	1
COc1ccc(-c2noc(CCC(=O)NCCCN3CCN(c4ccccc4F)CC3)n2)cc1	-1	-15	-5	84*	5
Cc1ccc(C)c(S(=O)(=O)c2nnn3c2nc(Nc2ccc(F)c(Cl)c2)c2sccc23)c1	x	2	x	x	0
Cc1c(O)ccc(NS(=O)(=O)c2ccccc2)c1C	0	10	-2	12	0
O=C(O)c1cc(NS(=O)(=O)c2ccc3ccccc3c2)ccc1O	-3	7	-22	11	0
CCOc1ccc(NC(=O)Cc2coc3ccc(C)cc23)cc1	x	-13	x	x	-1
O=C(CSc1ccc2ccccc2c1)NCCc1ccc(O)c(O)c1	100*	-18	u	51*	32*
CC1(C)C(=O)N(CC(=O)Nc2cccc(F)c2)c2ccc(S(=O)(=O)N3CCCCC3)cc21	x	2	x	x	2
COc1ccccc1N1CCN(CC(=O)c2c[nH]c3ccccc23)CC1	0	-25	-17	63*	-1
